The list is not random: actives were taken first. Their share in the collection is about 4.1%.
DUSP3 inh – VHR1 phosphatase inhibitors, primary screen, biochemical, absorbance, uHTS. Dual specificity protein phosphatase 3 (Homo sapiens), P51452. recombinant VHR phosphatase, pNPP absorbance. inhibition, % at 13.3 µM. hit rate 0.52% among 290,000; in the data active means inhibition above about 50%
Target sequence (P51452 whole entry, looked up): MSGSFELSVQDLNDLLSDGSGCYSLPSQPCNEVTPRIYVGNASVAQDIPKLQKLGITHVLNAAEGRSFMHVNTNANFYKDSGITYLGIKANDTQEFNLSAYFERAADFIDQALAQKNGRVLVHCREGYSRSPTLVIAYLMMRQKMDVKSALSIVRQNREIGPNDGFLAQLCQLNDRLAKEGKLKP
Anthrax LF inh2 – Bacillus anthracis LF protease inhibitors, primary screen, biochemical, multiplex microsphere, MLPCN library. inhibition, % at 10 µM. multiplex microsphere protease cleavage assay. hit rate 0.12% among 360,000. AID 588501, 2011
BoNT A protease – BoNT/A light chain protease inhibitors, primary screen, biochemical, flow cytometry, MLPCN library; multiplex microsphere protease substrate cleavage; AID 588499, 2011; hit rate 0.17% among 360,000; inhibition, % at 10 µM
BoNT-F LC inh – BoNT/F light chain protease inhibitors, primary screen, biochemical, flow cytometry, MLPCN library; Botulinum neurotoxin type F light chain protease (Clostridium botulinum); Multiplex microsphere protease cleavage assay; inhibition, % at 10 µM; hit rate 0.22% among 360,000; AID 588497, 2011; in the data active means inhibition above about 35%, passing the limit was not always enough; inconclusive means no clear call, values can overlap the other calls
MazF activator – activators of E. coli MazEF toxin-antitoxin RNase, primary screen, biochemical, fluorescence, uHTS. Endoribonuclease toxin MazF (Escherichia coli (strain K12)), P0AE70. FAM/BHQ RNA-DNA oligo cleavage fluorescence, 5 h. activation, % at 20 µM. hit rate 0.32% among 350,000. AID 504720, 2011; in the data active means activation above about 50%
Target sequence (P0AE70 whole entry, looked up): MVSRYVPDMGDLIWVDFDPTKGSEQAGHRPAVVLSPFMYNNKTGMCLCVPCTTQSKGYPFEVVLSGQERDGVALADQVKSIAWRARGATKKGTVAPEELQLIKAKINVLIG
Bead autofluor – counter-screen for toxin protease inhibitors: compound fluorescence. compound autofluorescence counterscreen, microsphere flow cytometry; hits give high values. fluorescence intensity (concentration not given with the values). hit rate 3.1% among 360,000. AID 624483; in the data active means fluorescence intensity above about 16000; inconclusive means no clear call, values can overlap the other calls
A number is an active result; i = inactive; ? = inconclusive; nt = not tested or not shown; ! = repeats disagree. Unless noted, no stated cut-off is given here; in the data, active means inhibition above about 30%; inconclusive means no clear call, values can overlap the other calls; inactive means below that.

SMILES	DUSP3 inh	Anthrax LF inh2	BoNT A protease	BoNT-F LC inh	MazF activator	Bead autofluor
O=C(NC(=O)c1cccc(F)c1)Nc1nc(-c2ccc(F)cc2)cc(C(F)(F)F)n1	i	i	i	i	i	i
Cc1ccc(N/N=C/c2ccncc2)cc1	57	i	i	?	i	i
CCOc1ccccc1-c1nc(CN2CCCN(C(=O)c3ccco3)CC2)c(C)o1	i	i	i	i	i	i
CCN1C(=O)/C(=C\c2nc3ccccc3c(=O)n2-c2ccccc2)c2ccccc21	i	i	i	i	i	i
CCOC(=O)c1c(NC(C)=O)sc2c1CCC(C=NCCCN(CC)CC)=C2Sc1ccccc1	nt	31	68	i	i	i
CCC1(C)Cc2c(C#N)c(N)sc(=S)c2CO1 (stereo not drawn)	i	41.4	75.0	i	i	i
CN1CCN(CCCNC(=O)C2CC(=O)N(C3CCCCC3)C2)CC1 (stereo not drawn)	i	i	i	i	i	i
COCCCN1C(=O)C(CC(=O)NCCCCc2ccccc2)CC(C(=O)N2CCOCC2)=C1C (stereo not drawn)	nt	i	i	i	i	i
O=C1CCCC(O)=C1C1C2=C(CCCC2=O)Oc2ccccc21 (stereo not drawn)	i	i	?	i	i	21293
Nc1ncnc(Nc2ccccc2Oc2ccccc2)n1	nt	i	i	i	i	i
CCCCOc1ccc(/C=C/C(=O)NCCc2nc3ccccc3[nH]2)cc1	i	i	i	i	i	21858
Cc1cccc(NC(=O)Cn2ccn(-c3ccc4c(c3)OCCO4)c(=O)c2=O)c1	nt	i	i	i	i	?
CCOc1cc(Br)ccc1S(=O)(=O)N1CC(C)OC(C)C1 (stereo not drawn)	i	i	i	i	i	20570
CCNC(=O)c1oc2c(c1C)C(=O)CC(C)(C)C2	i	i	i	i	i	20892
O=C(NCCN1CCOCC1)c1cc2sccc2n1Cc1ccc(F)cc1	i	i	i	i	i	i
COC(=O)c1cc(C)nc2c1C(=O)C(=O)C=C2N1CCOCC1	54	i	i	i	i	i
Cc1ccc(NC(=O)[C@H](C)NC(=O)C2CCN(C(=O)[C@@H](N)CC(C)C)CC2)cc1	i	i	i	i	i	i
O=C(CC(O)CCc1ccccc1)c1ccc(O)cc1 (stereo not drawn)	nt	i	i	i	i	i
COC(=O)Nc1nnc(-c2ccncc2)s1	i	i	i	i	i	22886
COC(=O)c1ccc(NC(=O)CSc2nnc(-c3ccncc3)n2N)cc1	i	i	?	i	i	20637
COc1ccc(N(CC(=O)NCc2cccc(OC)c2)S(=O)(=O)c2c(C)noc2C)cc1	i	i	i	i	i	20088
CCOC(=O)C1CCCC12Nc1cccc3cccc(c13)N2 (stereo not drawn)	nt	i	i	i	i	i
Cc1cc(=O)oc(C)c1C(=O)NCC(C)NC(=O)c1c(C)cc(=O)oc1C (stereo not drawn)	54	i	i	i	i	i
O=C(CN1C(=O)COc2ccc(Cl)cc21)Nc1ccc2c(c1)OCCO2	i	i	?	i	i	17358
CCOC(=O)c1cnc(-n2nc(C)cc2C)nc1N1CC(C)OC(C)C1 (stereo not drawn)	nt	i	i	i	i	21874
SMILES	DUSP3 inh	Anthrax LF inh2	BoNT A protease	BoNT-F LC inh	MazF activator	Bead autofluor
CN1CCN(c2nc(-c3ccccn3)nc3ccccc23)CC1	i	i	i	i	i	23212
COCCn1nnnc1C(c1cc2ccc(OC)cc2[nH]c1=O)N1CCN(C2CCCCC2)CC1 (stereo not drawn)	i	i	i	i	i	i
Cc1ccccc1NC(=O)C1c2cccc[n+]2CC(=O)N1c1c(C)cccc1C (stereo not drawn)	i	i	i	i	63	i
CC1Oc2ccccc2N(CC(=O)N(Cc2ccccc2)Cc2ccccn2)C1=O (stereo not drawn)	i	i	i	i	i	23187
CCc1ccccc1NNC(=O)c1snnc1C	i	i	i	?	i	i
CCOc1cc2[nH]c(=S)n(Cc3ccc(C)o3)c(=O)c2cc1OCC	i	i	?	i	i	17111
Cc1cccc(C)c1NC(=O)C1(NC(=O)C2CCCN2C(=O)OC(C)(C)C)CCCCC1 (stereo not drawn)	i	i	i	i	i	21811
CSc1c(C#N)c(N)c(C#N)c2c1COC(C)(C)C2	i	i	i	i	i	21535
COc1ccc(-c2oc3ncn4nc(COc5ccccc5)nc4c3c2-c2ccc(OC)cc2)cc1	i	i	i	i	i	i
CSCCC(c1nnnn1C(C)(C)C)N1CCN(C/C=C/c2ccccc2)CC1 (stereo not drawn)	nt	i	i	i	nt	i
O=c1c2nnn(Cc3ccc(Cl)cc3)c2ncn1Cc1ccc(F)cc1	i	i	i	i	i	22862
COc1ccc(C(=O)c2cnc3cc4c(cc3c2C)OCO4)cc1	i	i	i	i	i	i
COc1cccc(CNC(=O)Cn2nc(-c3ccc(Cl)cc3)ccc2=O)c1	i	i	i	i	i	21110
COc1ccc2c(c1OC)C(=O)OC2N1C(=O)CC[C@H]1C(=O)Nc1ccc(F)cc1F (stereo partly drawn)	i	i	i	i	i	i
Cn1c(Cn2c(=O)sc3ccccc32)nnc1SCC(=O)N1CCOCC1	i	i	i	i	i	i
CC1(C(=O)NS(=O)(=O)c2cccc(Cl)c2)CCN1C(=O)CCc1cccs1 (stereo not drawn)	nt	i	i	i	nt	i
C[C@@H](O)CNC(=O)c1[nH]cnc1C(=O)N[C@H](C)c1ccccc1	nt	i	i	i	i	i
O=C(Cc1ccccc1)NNC1CC(=O)N(c2ccc(Cl)cc2)C1=O (stereo not drawn)	53	i	i	i	i	i
CCc1cc(C(=O)NCC(c2ccc(OC)cc2)N2CCOCC2)sc1C (stereo not drawn)	nt	?	?	?	i	?
Cc1cccc(C)c1NC(=O)c1sccc1SCc1cccc(C(F)(F)F)c1	i	i	i	i	i	17658
Cc1cc(C(c2cc(C)c(N)c(C)c2)c2ccco2)cc(C)c1N	nt	i	i	i	i	i
CCOC(=O)C1CCN(Cc2cnc(Oc3ccc(C(C)(C)C)cc3)s2)CC1	i	i	i	i	i	21136
CCCCCCCCOc1ccc(C(=O)O)cc1	nt	i	i	i	i	i
Cc1cc2oc(=O)c3c(c2cc1OCc1nn[nH]n1)CCCC3	i	i	i	i	i	i
CCN1C(=O)c2ccc(C(=O)Nc3ccc4c(c3)OCO4)cc2C1=O	i	i	i	i	i	i
SMILES	DUSP3 inh	Anthrax LF inh2	BoNT A protease	BoNT-F LC inh	MazF activator	Bead autofluor
Cc1ccc(C2Nc3ccc4ccccc4c3C3=C2C(=O)CC(C)(C)C3)o1 (stereo not drawn)	i	i	i	i	i	21585
CCn1c2ccccc2c2cc(NC(=O)c3cccc(OC)c3)ccc21	i	i	i	i	i	22832
CO/N=C/c1ccc(N2CCOCC2)c([N+](=O)[O-])c1	i	i	i	i	i	i
CCCNC(=O)C(=O)N/N=C/c1cccs1	i	i	i	i	i	i
Brc1ccc(CNCc2cccs2)cc1	i	i	i	i	i	i
COC(=O)CC1(C(=O)OC)Nc2cc(Cl)c(Cl)cc2S(=O)(=O)N1O (stereo not drawn)	nt	i	i	i	123	i

Assay outcomes: PubChem BioAssay, several laboratories
